Experimental data: PubChem BioAssay (NCATS)
Inconclusive results are not listed. Entries that show only a call come without a potency. Calls of active or inactive are those of the source. Calls follow the shape of the dose curve; as a rule, active = well fitted curve in the direction sought with a large enough effect; inconclusive = small, poorly fitted or top-dose-only effect, or another doubt; inactive = no such curve, though single readings can be large; an effect the other way counts as inactive or inconclusive.

What was measured:
[1] = qHTS of pediatric cancer cell lines to identify multiple opportunities for drug repurposing: Primary screen for NB1643 cells (AID 1347099); also: nearly all actives have a fitted effect of over 50% in size
Summary of the method: (§1)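 ATP-based luminescence (CellTiter-Glo) quantifies viability after a 48-hour exposure. Compounds are dosed across 8 or 11 final concentrations; DMSO and 2.3 µM bortezomib serve as controls.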

[2] = qHTS of pediatric cancer cell lines to identify multiple opportunities for drug repurposing: Primary screen for LAN-5 cells (AID 1347100)
Summary of the method: (§2)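 Cells (500-1,000/well) in growth media were settled 5 h at 37 degrees C, then given compounds for 48 h. Viability was read as CellTiter-Glo luminescence. Primary runs used MIPE at 11 points (0.78 nM-46 µM) and NPC at 8 points (0.59 nM-46 µM); follow-ups used 11 points.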

[3] = qHTS of pediatric cancer cell lines to identify multiple opportunities for drug repurposing: Primary screen for RD cells (AID 1347104); also: nearly all actives have a fitted effect of over 55% in size
Summary of the method: as §1

[4] = qHTS of pediatric cancer cell lines to identify multiple opportunities for drug repurposing: Primary screen for MG 63 (6-TG R) cells (AID 1347105); also: nearly all actives have a fitted effect of over 50% in size
Summary of the method: as §1

[5] = qHTS of pediatric cancer cell lines to identify multiple opportunities for drug repurposing: Primary screen for control Hh wild type fibroblast cells (AID 1347106); also: nearly all actives have a fitted effect of over 55% in size
Summary of the method: as §2

[6] = qHTS of pediatric cancer cell lines to identify multiple opportunities for drug repurposing: Primary screen for Rh30 cells (AID 1347107); also: nearly all actives have a fitted effect of over 75% in size
Summary of the method: as §2

[7] = qHTS of pediatric cancer cell lines to identify multiple opportunities for drug repurposing: Primary screen for Rh41 cells (AID 1347108); also: nearly all actives have a fitted effect of over 70% in size
Summary of the method: as §1

[8] = qHTS of pediatric cancer cell lines to identify multiple opportunities for drug repurposing: Primary screen for OHS-50 cells (AID 1347103); also: nearly all actives have a fitted effect of over 40% in size
Summary of the method: (§3)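 Cells (500-1,000/well) rested 5 h, then received compounds for 48 h; metabolically active cells were measured by CellTiter-Glo luminescence. Final concentrations spanned up to 46 µM (MIPE, 11-point) or 0.59 nM-46 µM (NPC, 8-point) in primary screens, 11-point in follow-ups.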

[9] = qHTS of pediatric cancer cell lines to identify multiple opportunities for drug repurposing: Primary screen for Rh18 cells (AID 1347102); also: nearly all actives have a fitted effect of over 65% in size
Summary of the method: as §2

[10] = qHTS of pediatric cancer cell lines to identify multiple opportunities for drug repurposing: Primary screen for BT-12 cells (AID 1347101); also: nearly all actives have a fitted effect of over 25% in size
Summary of the method: as §3
Potency is read from the fitted curve at half-maximal effect.

Compound	Potency [1]	Potency [2]	Potency [3]	Potency [4]	Potency [5]	Potency [6]	Potency [7]	Potency [8]	Potency [9]	Potency [10]
CN1CCC(OC(c2ccccc2)c2ccccc2)CC1	inactive	inactive	inactive	inactive	inactive	inactive	inactive	–	–	–
CC(=O)Nc1ncc([N+](=O)[O-])s1	inactive	inactive	inactive	inactive	inactive	inactive	inactive	inactive	–	–
CC(=O)O[C@]1(C(C)=O)CC[C@H]2[C@@H]3C=C(Cl)C4=CC(=O)CC[C@]4(C)[C@H]3CC[C@@]21C	inactive	inactive	–	inactive	inactive	inactive	–	–	inactive	–
CC(=O)Nc1ccc(S(=O)(=O)Nc2ccc([N+](=O)[O-])cc2)cc1	inactive	–	inactive	inactive	inactive	inactive	inactive	inactive	inactive	inactive
CCN1/C(=C/C=C/c2sc3ccccc3[n+]2CC)Sc2ccccc21	2910 nM (active)	–	1160 nM (active)	1840 nM (active)	–	3260 nM (active)	1640 nM (active)	601 nM (active)	1030 nM (active)	601 nM (active)
O=C(Nc1ccc([N+](=O)[O-])cc1)Nc1ccc([N+](=O)[O-])cc1	inactive	inactive	inactive	inactive	inactive	inactive	inactive	inactive	–	–
CCCCN=C(N)N=C(N)N	inactive	inactive	inactive	inactive	inactive	inactive	inactive	–	inactive	–
O=C(O)c1ccc(S(=O)(=O)N(Cl)Cl)cc1	inactive	inactive	inactive	inactive	–	inactive	inactive	inactive	–	–
CN(CCCN1c2ccccc2CCc2ccccc21)CC(=O)c1ccc(Cl)cc1	inactive	inactive	inactive	inactive	–	inactive	inactive	–	–	–
NS(=O)(=O)c1cc2c(cc1Cl)NC(CC1CCCC1)NS2(=O)=O (stereo unspecified)	inactive	inactive	inactive	inactive	inactive	inactive	inactive	–	inactive	–
N/C(=N\N=C\c1ccc(Cl)cc1)N/N=C/c1ccc(Cl)cc1	inactive	–	–	–	inactive	inactive	inactive	–	inactive	inactive
Cc1cc(CC(=O)O)c(C)n1-c1ccc(Cl)cc1	inactive	–	inactive	inactive	inactive	inactive	inactive	inactive	inactive	inactive
O=C1[C@H](CC[C@H](O)c2ccc(F)cc2)[C@@H](c2ccc(O)cc2)N1c1ccc(F)cc1	inactive	inactive	–	inactive	–	inactive	–	–	inactive	–
C[C@H]1O[C@@H](O[C@H]2CC[C@@]3(C)[C@H](CC[C@@H]4[C@@H]3C[C@@H](O)[C@]3(C)[C@@H](C5=CC(=O)OC5)CC[C@]43O)C2)C[C@H](O)[C@@H]1O[C@H]1C[C@H](O)[C@H](O[C@H]2C[C@H](O)[C@H](O[C@@H]3O[C@H](CO)[C@@H](O)[C@H](O)[C@H]3O)[C@@H](C)O2)[C@@H](C)O1	668 nM (active)	237 nM (active)	150 nM (active)	84.1 nM (active)	75 nM (active)	–	–	219 nM (active)	–	–
CCN1CCN(C(=O)N[C@@H](C(=O)N[C@@H]2C(=O)N3C(C(=O)O)=C(CSc4nnnn4C)CS[C@H]23)c2ccc(O)cc2)C(=O)C1=O	inactive	inactive	–	inactive	inactive	inactive	inactive	inactive	inactive	–
Cc1ccc(S(=O)(=O)NC(=O)NC2CCCC2)cc1	inactive	inactive	–	inactive	–	inactive	inactive	inactive	–	–
CCOCCn1c(N2CCCN(C)CC2)nc2ccccc21	inactive	inactive	inactive	inactive	inactive	–	inactive	inactive	–	–
CCCCC(CC)CN1CN(CC(CC)CCCC)CC(C)(N)C1 (stereo unspecified)	inactive	inactive	inactive	inactive	inactive	inactive	inactive	–	inactive	–
CC(C)(Cc1c[nH]c2ccccc12)NCC(O)COc1ccccc1C#N (stereo unspecified)	inactive	inactive	–	inactive	–	inactive	inactive	–	–	–
CCN(CC)CCNC(=O)c1cc(Br)c(N)cc1OC	inactive	inactive	–	inactive	inactive	inactive	inactive	inactive	–	–
C#C[C@]1(O)CC[C@H]2[C@@H]3[C@H](C)CC4=C(CCC(=O)C4)[C@H]3CC[C@@]21C	inactive	inactive	–	inactive	inactive	inactive	inactive	inactive	inactive	–
CCOC(=O)c1c(N)sc2c1CCN(Cc1ccccc1)C2	inactive	–	–	inactive	inactive	inactive	inactive	17400 nM (active)	inactive	17400 nM (active)
NC(=O)n1c(O)c(C(=O)c2cccs2)c2cc(Cl)ccc21	–	–	–	inactive	inactive	inactive	inactive	–	inactive	–
CNCCCCOc1ccccc1Cc1ccccc1	–	–	23700 nM (active)	–	inactive	inactive	–	17400 nM (active)	–	–
COc1ccc(C(Cl)=C(c2ccc(OC)cc2)c2ccc(OC)cc2)cc1	inactive	–	inactive	inactive	inactive	–	inactive	–	inactive	–
CN1CCC[C@@H]1CCO[C@](C)(c1ccccc1)c1ccc(Cl)cc1	inactive	–	26600 nM (active)	–	inactive	inactive	–	15500 nM (active)	–	–
CCN(CC)CCOc1ccc2c(c1)C(=O)c1cc(OCCN(CC)CC)ccc1-2	–	23700 nM (active)	21100 nM (active)	inactive	inactive	inactive	–	–	–	–
Nc1nc(Cl)nc2c1ncn2[C@@H]1O[C@H](CO)[C@@H](O)[C@@H]1F	–	335 nM (active)	inactive	841 nM (active)	inactive	inactive	inactive	195 nM (active)	inactive	–
